Compound activity: PubChem BioAssay, National Center for Advancing Translational Sciences (NCATS)
Most compounds without a hit are left out; they make up all but 15% or so of the library.
ELG1 DNA repair: qHTS screen for small molecules that inhibit ELG1-dependent DNA repair in human embryonic kidney (HEK293T) cells expressing luciferase-tagged ELG1; AID 504467, 2011; Potency, µM (series often up to 46.1 µM), for inactives: at the top dose activity change, negative = inhibition, actives largely listed as inhibitors; hit rate 2.3% among 330,000; HEK293T ELG1-luciferase reporter, luminescence, 16 h; DNA damage induced by 5-fluorouridine; further: nearly all actives have a fitted effect of over 55% in size
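In this reporter screen, reduction of luminescence relative to DMSO vehicle indicated activity. Compounds and 5-fluorouridine were added together to 2,000 cells per well, incubated for 16 hr at 37 °C, then developed with ONE-Glo.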
DT40 TDP1 CPT: qHTS for Inhibitors of human tyrosyl-DNA phosphodiesterase 1 (TDP1): qHTS in cells in presence of CPT. chicken DT40 Tdp1-/-;hTDP1 cells + 20 nM CPT, ATP luminescence, 48 h. Potency, µM (highest dose often 46.2 µM), inactives show at the top dose activity change, negative = growth inhibition, actives largely listed as inhibitors. hit rate 12% among 420,000; further: nearly all actives have a fitted effect of over 55% in size
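Chicken DT40 Tdp1-/- cells complemented with human TDP1, 400 cells/well, exposed to compounds plus 20 nM camptothecin for at least 48 h at 37 C; viability read as ATP content by CellTiter-Glo luminescence.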
DT40 TDP1 no CPT: qHTS for Inhibitors of human tyrosyl-DNA phosphodiesterase 1 (TDP1): qHTS in cells in absence of CPT; DT40 Tdp1-/- hTDP1 cells, no CPT, ATP luminescence, 48 h; Potency, µM (doses to about 46.2 µM), for inactives: top-dose activity change, negative = growth inhibition, most hits filed as inhibitors; hit rate 15% among 420,000; further: nearly all actives have a fitted effect of over 55% in size
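Chicken DT40 Tdp1-/- cells complemented with human TDP1, screened without camptothecin (DMSO vehicle only), 400 cells/well. Compounds pin-transferred, cells incubated at 37 °C for at least 48 hr. Growth read as ATP-dependent luminescence (CellTiter-Glo, 30 min at RT).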
VP16 counter: VP16 counterscreen qHTS for inhibitors of ROR gamma transcriptional activity; AID 2546, 2010; Drosophila S2 Gal4-VP16 UAS-luciferase, luminescence, 20 h; hit rate 3.5% among 310,000; Potency, µM (highest dose often 53.6 µM), inactives show at the highest dose activity, negative = inhibition, hits mostly inhibitors;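 further: Gal4-VP16 expression switched on by copper sulfate through the metallothionein promoter; nearly all actives have a fitted effect of over 50% in size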
ALOX12 inh: Primary qHTS assay for inhibitors of human arachidonate 12S-lipoxygenase (ALOX12): Round 2; Polyunsaturated fatty acid lipoxygenase ALOX12 (Homo sapiens), P18054; hit rate 1.1% among 580,000; purified 12hLO, xylenol orange hydroperoxide absorbance; AID 1671190, 2021; Potency, µM (series often up to 108 µM), inactives show at the highest dose activity change, negative = inhibition, hits mostly inhibitors
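Purified human 12hLO (150 nM final) in 25 mM Hepes, 0.01% Triton X-100, pH 7.0 was preincubated 15 min at room temperature with compound. Then 40 uM arachidonic acid was added, 30 min. Hydroperoxide was read by Fe-XO absorbance ratio 573/405 nm.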
RORgamma inh: qHTS for inhibitors of ROR gamma transcriptional activity. hit rate 5.4% among 310,000. Potency, µM (doses to about 53.6 µM), inactives show top-dose activity change, negative = inhibition, most hits filed as inhibitors. Nuclear receptor ROR-gamma (Mus musculus), P51450. Drosophila S2 Gal4-RORgamma UAS-luciferase reporter, 20 h; further: nearly all actives have a fitted effect of over 60% in size
Target sequence (P51450 whole entry, looked up, the tested form may be a part): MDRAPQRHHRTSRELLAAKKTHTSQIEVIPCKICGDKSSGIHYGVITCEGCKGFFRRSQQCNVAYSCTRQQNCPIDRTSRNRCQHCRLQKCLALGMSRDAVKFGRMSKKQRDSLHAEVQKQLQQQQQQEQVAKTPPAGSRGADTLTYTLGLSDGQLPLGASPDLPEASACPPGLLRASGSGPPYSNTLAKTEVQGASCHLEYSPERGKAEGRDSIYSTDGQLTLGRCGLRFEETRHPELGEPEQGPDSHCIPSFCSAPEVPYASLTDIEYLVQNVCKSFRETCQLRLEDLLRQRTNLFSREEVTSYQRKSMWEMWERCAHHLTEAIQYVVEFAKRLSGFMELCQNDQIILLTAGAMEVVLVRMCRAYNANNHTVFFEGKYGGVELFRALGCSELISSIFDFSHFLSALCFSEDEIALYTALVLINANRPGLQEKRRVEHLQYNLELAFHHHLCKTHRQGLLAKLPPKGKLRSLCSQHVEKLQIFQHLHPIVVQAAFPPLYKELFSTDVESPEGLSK
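In this cell-based reporter format, copper sulfate (700 uM final) drives Gal4–ROR gamma fusion expression from a metallothionein promoter in Drosophila Schneider cells; compounds preincubated 1 hr, reporter read after 20 hr at ambient temperature.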
Active calls of the source: *; ? = inconclusive; . = no result shown; [ ] = dose if it differs, or a comment. The call rests on the fitted dose curve; in most records, active means well fitted curve in the direction sought with a large enough effect; inconclusive means small, poorly fitted or top-dose-only effect, or another doubt; inactive means no such curve, though single readings can be large; an effect the other way counts as inactive or inconclusive. On the % scale 0 is the no-effect control and ±100 the full control effect; potency means the concentration at half of the fitted maximal effect.

SMILES	ELG1 DNA repair	DT40 TDP1 CPT	DT40 TDP1 no CPT	VP16 counter	ALOX12 inh	RORgamma inh
CC(Nc1nc(-c2ccccc2O)nc2ccccc12)c1ccccc1 (configuration not stated)	?	?	?	-10%	-13%	7%
Cc1ccc(Cc2cnc(NC(=O)c3cccs3)s2)cc1	?	?	?	8.9µM*	-1%	3.5µM*
OCCCNC(=S)Nc1ccc2nccnc2c1	7%	-20%	?	-13%	-13%	19%
Cc1ccc(-c2ccc(/C=C3/NC(=O)NC3=O)o2)cc1[N+](=O)[O-]	-29%	?	21µM*	-14%	-28%	14%
CCOC(=O)c1c(CN2CCN(c3ccccc3)CC2)oc2cc(Br)c(O)cc12	-13%	?	?	-4%	?	16%
O=[N+]([O-])c1ccc(/C=N/Nc2ccc(C(F)(F)F)cn2)cc1	.	.	.	.	-22%	.
CCCCCn1c(C(Cc2ccccc2)NC(C)=O)nc2ccccc21 (configuration not stated)	1%	?	26µM*	?	0%	?
Cc1cc(C)n(CCC(=O)N2CCCC(Cc3nc(C4CCOCC4)no3)C2)n1 (configuration not stated)	.	.	.	.	31%	.
CCOC(=O)C1CCCCN1C(=O)/C(=C/c1ccc(OC)cc1)c1ccc(OC)c(OC)c1 (configuration not stated)	18µM*	18µM*	?	.	-4%	.
O=C(Cc1csc(Nc2nc(=S)[nH]c3ccccc23)n1)NCc1cccc(Cl)c1	1%	?	18µM*	?	4%	6.3µM*
Cc1cc(C)c2oc(C(=O)N(Cc3ccc(F)cc3)C3CCS(=O)(=O)C3)cc(=O)c2c1 (configuration not stated)	0%	?	-20%	1%	-4%	-8%
Cc1ccc2[nH]c(O)c(N=NC(N)=S)c2c1	24%	?	-3%	2%	?	20%
CCCCC[C@H](C)N1C[C@H](COCc2ccccc2)Oc2cc(N3CCC[C@@H]3COC)ccc2S1(=O)=O	.	?	?	.	-5%	.
S=C1NCN(Cc2ccco2)CN1c1cccc2ccccc12	-21%	7%	-20%	?	17%	5µM*
CCCCC(NC(C)=O)c1nc2ccccc2n1CCCC (configuration not stated)	-7%	4.1µM*	2.1µM*	.	-14%	-15%[0.365 µM]
CC(C)C1=NOC2(CCN(Cc3ccc(C#N)cc3)C2)C1 (configuration not stated)	.	.	.	.	13%[12.5 µM]	.
NC(=O)[C@H]1CC2(CC(c3cccc(NC(=O)COc4ccc(Cl)cc4)c3)=NO2)CN1C(=O)C(c1ccccc1)c1ccccc1 (some centres not stated)	?	6.5µM*	13µM*	4%	-15%	45%
CCOC(=O)Cc1c(C)nc2cc(-c3ccc(Cl)cc3)[nH]n2c1=O	?	-22%	-22%	-7%	3%	-5%
CCN(CC)S(=O)(=O)c1cccc(C(=O)c2c(C)cc3ccccn23)c1	?	?	21µM*	2%	-15%	16%
Cc1ccc(C(=O)N/N=C\c2ccc[nH]2)cc1[N+](=O)[O-]	2%	-6%	-15%	?	0%	2µM*
Cc1ccc(C(=O)CC2(O)C(=O)N(Cc3ccccc3F)c3ccccc32)cc1 (configuration not stated)	.	?	?	.	-14%	.
O=C(c1ccco1)N1CCN(C(=O)C2CN(S(=O)(=O)C3CC3)CC23CCCCC3)CC1 (configuration not stated)	.	.	.	.	-4%	.
O=C(Nc1ccsc1C(=O)NC1CCCCC1)c1ccccc1	-12%	?	21µM*	-16%	-19%	-36%
CCCn1c(CN2CCN(c3cccc(Cl)c3)CC2)nc2c1c(=O)n(C)c(=O)n2C	?	5.8µM*	6.5µM*	?	?	-5%
